# Results: PubChem BioAssay AID1159580 (chemical genetic matrix, 2015)
# The whole screen tested about 5,500 compounds, of which about 2,000 (36%) were called active. Not shown: some 18% with an inconclusive outcome. The list shows a part of the results. A number with no mark means an inactive call. Rule as the data show it: active = normalized growth mostly below about 0.91 (no sharp cut-off); inconclusive = no clear call, values can overlap the other calls; inactive = mostly above about 0.92.
# Assay: chemical genetic growth profiling, strain panel (AID 1159580);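 also: tested at 20 µM; growth read once vehicle control cultures reached saturation at 30 °C; 1 = growth at the plate median or of vehicle wells; lower values mean less growth of the strain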
# Conditions: growth OD
smiles,measurement,setting,value
COc1c(C(C)C)oc2cc3oc(=O)ccc3cc12,normalized growth,"S. cerevisiae deletion strains, locus YBR021W, strain FUR4, active compounds read low",0.915
same,normalized growth,"S. cerevisiae deletion strains, locus YBR229C, strain ROT2, active compounds read low",0.987
same,normalized growth,"S. cerevisiae deletion strains, locus YCL029C, strain bik1, active compounds read low",0.839 (active)
same,normalized growth,"S. cerevisiae deletion strains, locus YDL035C, strain GPR1, active compounds read low",0.749 (active)
same,normalized growth,"S. cerevisiae deletion strains, locus YDL074C, strain BRE1, active compounds read low",0.721 (active)
same,normalized growth,"S. cerevisiae deletion strains, locus YDL101C, strain DUN1, active compounds read low",0.918
same,normalized growth,"S. cerevisiae deletion strains, locus YDL185W, strain tfp1, active compounds read low",0.933
same,normalized growth,"S. cerevisiae deletion strains, locus YDL192W, strain arf1, active compounds read low",0.894 (active)
same,normalized growth,"S. cerevisiae deletion strains, locus YDR101C, strain arx1, active compounds read low",0.929
same,normalized growth,"S. cerevisiae deletion strains, locus YDR162C, strain NBP2, active compounds read low",0.826 (active)
same,normalized growth,"S. cerevisiae deletion strains, locus YDR318W, strain mcm21, active compounds read low",0.89 (active)
same,normalized growth,"S. cerevisiae deletion strains, locus YDR388W, active compounds read low",0.935
same,normalized growth,"S. cerevisiae deletion strains, locus YDR502C, strain sam2, active compounds read low",0.873 (active)
same,normalized growth,"S. cerevisiae deletion strains, locus YEL061C, strain CIN8, active compounds read low",0.933
same,normalized growth,"S. cerevisiae deletion strains, locus YER110C, active compounds read low",0.914
same,normalized growth,"S. cerevisiae deletion strains, locus YER155C, strain BEM2, active compounds read low",0.972
same,normalized growth,"S. cerevisiae deletion strains, locus YER167W, strain BCK2, active compounds read low",0.921
same,normalized growth,"S. cerevisiae deletion strains, locus YGL078C, strain dbp3, active compounds read low",0.911 (active)
same,normalized growth,"S. cerevisiae deletion strains, locus YGL086W, strain mad1, active compounds read low",0.883 (active)
same,normalized growth,"S. cerevisiae deletion strains, locus YGL248W, strain PDE1, active compounds read low",0.869 (active)
same,normalized growth,"S. cerevisiae deletion strains, locus YGR135W, strain pre9, active compounds read low",0.779 (active)
same,normalized growth,"S. cerevisiae deletion strains, locus YGR252W, strain gcn5, active compounds read low",0.55 (active)
same,normalized growth,"S. cerevisiae deletion strains, locus YHR030C, strain SLT2, active compounds read low",0.885 (active)
same,normalized growth,"S. cerevisiae deletion strains, locus YHR079C, strain IRE1 (second series), active compounds read low",0.954
same,normalized growth,"S. cerevisiae deletion strains, locus YHR094C, strain hxt1, active compounds read low",0.967
same,normalized growth,"S. cerevisiae deletion strains, locus YHR129C, strain ARP1, active compounds read low",0.901 (active)
same,normalized growth,"S. cerevisiae deletion strains, locus YHR200W, strain rpn10, active compounds read low",0.915 (active)
same,normalized growth,"S. cerevisiae deletion strains, locus YIL066C, strain RNR3, active compounds read low",0.801 (active)
same,normalized growth,"S. cerevisiae deletion strains, locus YIL073C, strain SPO22, active compounds read low",0.838
same,normalized growth,"S. cerevisiae deletion strains, locus YIL125W, strain kgd1, active compounds read low",0.971
same,normalized growth,"S. cerevisiae deletion strains, locus YIR030C, strain dcg1, active compounds read low",0.941
same,normalized growth,"S. cerevisiae deletion strains, locus YJL095W, strain BCK1, active compounds read low",0.722 (active)
same,normalized growth,"S. cerevisiae deletion strains, locus YJL134W, strain LCB3, active compounds read low",0.983
same,normalized growth,"S. cerevisiae deletion strains, locus YJL168C, strain set2, active compounds read low",0.957
same,normalized growth,"S. cerevisiae deletion strains, locus YJL187C, strain SWE1 (second series), active compounds read low",0.883
same,normalized growth,"S. cerevisiae deletion strains, locus YJR043C, strain POL32, active compounds read low",0.764 (active)
same,normalized growth,"S. cerevisiae deletion strains, locus YJR075W, strain HOC1, active compounds read low",0.877 (active)
same,normalized growth,"S. cerevisiae deletion strains, locus YKL009W, strain mrt4, active compounds read low",0.745 (active)
same,normalized growth,"S. cerevisiae deletion strains, locus YKL068W, active compounds read low",0.965
same,normalized growth,"S. cerevisiae deletion strains, locus YKL085W, strain MDH1 (second series), active compounds read low",0.958
same,normalized growth,"S. cerevisiae deletion strains, locus YKL085W, strain MDH1, active compounds read low",0.958
same,normalized growth,"S. cerevisiae deletion strains, locus YKR001C, strain vps1, active compounds read low",0.777 (active)
same,normalized growth,"S. cerevisiae deletion strains, locus YLR039C, strain RIC1, active compounds read low",0.944
same,normalized growth,"S. cerevisiae deletion strains, locus YLR058C, strain SHM2, active compounds read low",0.932
same,normalized growth,"S. cerevisiae deletion strains, locus YLR102C, strain apc9, active compounds read low",0.946
same,normalized growth,"S. cerevisiae deletion strains, locus YLR262C, strain YPT6, active compounds read low",0.971
same,normalized growth,"S. cerevisiae deletion strains, locus YLR268W, strain sec22, active compounds read low",0.888
same,normalized growth,"S. cerevisiae deletion strains, locus YLR330W, strain CHS5, active compounds read low",0.874 (active)
same,normalized growth,"S. cerevisiae deletion strains, locus YLR342W, strain FKS1 (second series), active compounds read low",0.661 (active)
same,normalized growth,"S. cerevisiae deletion strains, locus YLR371W, strain rom2, active compounds read low",0.951
same,normalized growth,"S. cerevisiae deletion strains, locus YLR418C, strain cdc73, active compounds read low",0.703 (active)
same,normalized growth,"S. cerevisiae deletion strains, locus YML016C, strain PPZ1, active compounds read low",0.958
same,normalized growth,"S. cerevisiae deletion strains, locus YML032C, strain rad52, active compounds read low",0.855 (active)
same,normalized growth,"S. cerevisiae deletion strains, locus YML124C, strain tub3, active compounds read low",0.96
same,normalized growth,"S. cerevisiae deletion strains, locus YMR078C, strain ctf18, active compounds read low",0.945
same,normalized growth,"S. cerevisiae deletion strains, locus YMR223W, strain ubp8, active compounds read low",0.9 (active)
same,normalized growth,"S. cerevisiae deletion strains, locus YMR263W, strain SAP30, active compounds read low",0.887 (active)
same,normalized growth,"S. cerevisiae deletion strains, locus YMR307W, strain GAS1, active compounds read low",0.743
same,normalized growth,"S. cerevisiae deletion strains, locus YNL067W, strain RPL9B, active compounds read low",0.862 (active)
same,normalized growth,"S. cerevisiae deletion strains, locus YNL153C, strain GIM3, active compounds read low",0.859 (active)
same,normalized growth,"S. cerevisiae deletion strains, locus YNL233W, strain BNI4, active compounds read low",0.806 (active)
same,normalized growth,"S. cerevisiae deletion strains, locus YNL250W, strain rad50, active compounds read low",0.932
same,normalized growth,"S. cerevisiae deletion strains, locus YNL271C, strain bni1, active compounds read low",0.889 (active)
same,normalized growth,"S. cerevisiae deletion strains, locus YNL298W, strain CLA4, active compounds read low",0.802 (active)
same,normalized growth,"S. cerevisiae deletion strains, locus YNL307C, strain MCK1, active compounds read low",0.51 (active)
same,normalized growth,"S. cerevisiae deletion strains, locus YNR052C, strain pop2, active compounds read low",0.884 (active)
same,normalized growth,"S. cerevisiae deletion strains, locus YOL012C, strain htz1",1.16
same,normalized growth,"S. cerevisiae deletion strains, locus YOL147C, strain pex11, active compounds read low",0.935
same,normalized growth,"S. cerevisiae deletion strains, locus YOR061W, strain CKA2, active compounds read low",0.91
same,normalized growth,"S. cerevisiae deletion strains, locus YOR069W, strain VPS5, active compounds read low",0.967
same,normalized growth,"S. cerevisiae deletion strains, locus YOR136W, strain idh2, active compounds read low",0.943
same,normalized growth,"S. cerevisiae deletion strains, locus YOR144C, strain elg1, active compounds read low",0.963
same,normalized growth,"S. cerevisiae deletion strains, locus YOR184W, strain ser1, active compounds read low",0.828 (active)
same,normalized growth,"S. cerevisiae deletion strains, locus YOR316C, strain cot1, active compounds read low",0.957
same,normalized growth,"S. cerevisiae deletion strains, locus YPL055C, strain LGE1, active compounds read low",0.755 (active)
same,normalized growth,"S. cerevisiae deletion strains, locus YPR119W, strain clb2, active compounds read low",0.957
same,normalized growth,"S. cerevisiae deletion strains, locus YPR141C, strain kar3, active compounds read low",0.952
same,normalized growth,"S. cerevisiae deletion strains, locus YPR163C, strain tif3, active compounds read low",0.769 (active)
same,normalized growth,"S. cerevisiae deletion strains, locus YPR167C, strain met16, active compounds read low",0.895 (active)
same,normalized growth,"S. cerevisiae deletion strains, strain wtn01, active compounds read low",0.887 (active)
same,normalized growth,"S. cerevisiae strains, strain wild type, active compounds read low",0.899 (active)
